# ± gives the standard deviation.
# System: MILI (PIWIL2) piRISC loaded with L1MC piRNA (26 nt)
# Assay: pre-steady-state target cleavage rate (min^-1); guide: L1MC piRNA 5'p-UAACUAAAUACUAUGCAAGCUGUAGG; MIWI and MILI are mouse PIWI proteins and EfPiwi is from a freshwater sponge; tags in brackets are library labels; higher = faster piRNA-guided slicing of the target
# How it was run: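 A transcribed, DNA-blocked target RNA library […] was incubated at 33 °C for 0–8 or 0–960 min with 1 nM active affinity-purified piRISC carrying one synthetic guide, in HEPES–potassium acetate buffer with or without 500 nM GTSF1 partner protein. Uncleaved targets were then sequenced and normalised to depth and to weakly complementary targets. Data from three trials were pooled, with k3 capped at 0.0001 min^-1, and a burst-and-steady-state fit yielded the pre-steady-state cleavage rate.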
# [1] = auxiliary factor: 500 nM mouse GTSF1
# [2] = auxiliary factor: none (no GTSF1)
# 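Further: 1 nM active piRISC with 0.1 nM target library at 33 °C single turnover.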
Sequence,pre-steady-state target cleavage rate [1],pre-steady-state target cleavage rate [2]
UCCUGGAUGUCGUUGCAUUGUAUUUAGUUA,0.0197 ± 0.0048,0.00572 ± 0.0024
UCCUGGAUGAGCUAGCAUAGUAUAUAGUUA,0.242 ± 0.034,0.0046 ± 0.0022
UCCUGGAUGUGCUUGGUUAGUAUUUAGUUA,0.0978 ± 0.017,0.01 ± 0.0025
UCCUGGAUGUGCUUGCAUAGGUAUUUAGUUA,0.0061 ± 0.0046,0.00533 ± 0.0032
UCCUGGAUGUCGAACCAAUGUAUUUAGUUA,< 0.0001,< 0.0001
UCCUGGAUGUCCUUGCUUAGUUUUUAGUUA,0.0152 ± 0.0067,0.00494 ± 0.0023
UCCUGGAACAGCUUGAUAGUAUUUAGUUA,0.11 ± 0.013,0.00612 ± 0.0022
UCCUGGAUGUCGAAGCAUAGUAUUUGGUUA,0.0178 ± 0.0055,0.00505 ± 0.0019
UCCUGGAUGAGCUUGCAUAGUUAUUAGUUA,0.00731 ± 0.0048,0.00364 ± 0.0023
UCCUGGAUGUCGUUGCAUAAUAUUUAGUUA,0.0662 ± 0.017,0.00621 ± 0.0023
UCCUGGUACAGCUUGCAUAGAUUUUAGUUA,0.0355 ± 0.0097,0.00346 ± 0.0029
UCCUGGAUGUCGAUGCAUAGUAUAUUAGUUA,0.0713 ± 0.015,0.00716 ± 0.0023
UCCUCGUACAGCUUGGAUAGUAUUUAGUUA,0.265 ± 0.012,0.00962 ± 0.0023
UCCUGGAUGUCGAAGGCAUAGUAUUUAGUUA,0.0371 ± 0.0065,0.00443 ± 0.0024
UCCUGGAUGUGCAUGCAUAGUUUUUAGUUA,0.01 ± 0.0069,0.00641 ± 0.003
UCCUGGAUGUCGAAGCAUAGUAUCUUAGUUA,0.0223 ± 0.0048,0.00455 ± 0.0025
UCCUGGAUGUCGAAGCAUAGUAUCUAGUUA,0.0263 ± 0.0077,0.00418 ± 0.0019
UCCUGGAUCAGCAUGCAUAGUAUUUACUUA,0.126 ± 0.016,0.00358 ± 0.0024
UCCUGGAUGUCCUUGGAUAGUUUUUAGUUA,0.0144 ± 0.0045,0.00344 ± 0.0027
UCCUGGAACAGCUUGCAUAGUCAUUUAGUUA,0.0205 ± 0.008,0.00479 ± 0.0022

# Source: the supplement of paper PMC10338343
